In paper PMC7862700, “An all-to-all approach to the identification of sequence-specific readers for epigenetic DNA modifications on cytosine”:

Tests used:
Experiment in all cases: DAPPL (digital affinity profiling via proximity ligation, sequencing); 10 mM Tris-HCl pH 7.5, 50 mM NaCl, 1 mM DTT, 4% glycerol, room temperature, 30 min; GST-TFs on glutathione beads, 16-mer random dsDNA library, 0.1% formaldehyde crosslink after washing; high values mean tight binding
FLI1 = target: T1, FLI1 (Homo sapiens, UniProt Q01543 1-452); conditions: protein: recombinant; tags: N-terminal GST; dsDNA, one strand shown
T1 sequence: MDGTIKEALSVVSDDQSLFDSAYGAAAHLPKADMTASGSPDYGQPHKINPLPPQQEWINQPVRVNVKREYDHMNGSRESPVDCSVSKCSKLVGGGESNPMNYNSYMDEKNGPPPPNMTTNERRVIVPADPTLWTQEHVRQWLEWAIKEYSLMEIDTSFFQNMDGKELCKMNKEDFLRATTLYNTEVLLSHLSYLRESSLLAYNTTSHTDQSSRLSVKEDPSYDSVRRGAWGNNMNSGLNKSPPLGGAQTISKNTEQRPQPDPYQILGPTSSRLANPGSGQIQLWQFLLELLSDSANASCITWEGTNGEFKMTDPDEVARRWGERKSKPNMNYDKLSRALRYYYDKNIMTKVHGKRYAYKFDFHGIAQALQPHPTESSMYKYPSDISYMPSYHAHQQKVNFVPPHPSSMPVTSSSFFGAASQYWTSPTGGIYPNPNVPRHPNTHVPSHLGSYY
Summary of the method: (§1)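 Pools were built from human transcription factors expressed in yeast as GST fusions, captured on glutathione beads and DNA-barcoded, along with a tag-only sample. Incubation with 200 nmole of a 16-mer random double-stranded DNA library lasted 30 min at room temperature in Tris/NaCl/DTT/glycerol buffer, and was followed by washing, 0.1% formaldehyde crosslinking, proximity ligation, PCR amplification and Illumina NextSeq500 sequencing. Binding signal is the quotient of each hexamer's read frequency for a factor and its frequency for the tag-only sample.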

ELK1 = target: T2, ELK1 (Homo sapiens, UniProt P19419 1-428); conditions: protein: recombinant; tags: N-terminal GST; dsDNA, one strand shown
T2 sequence: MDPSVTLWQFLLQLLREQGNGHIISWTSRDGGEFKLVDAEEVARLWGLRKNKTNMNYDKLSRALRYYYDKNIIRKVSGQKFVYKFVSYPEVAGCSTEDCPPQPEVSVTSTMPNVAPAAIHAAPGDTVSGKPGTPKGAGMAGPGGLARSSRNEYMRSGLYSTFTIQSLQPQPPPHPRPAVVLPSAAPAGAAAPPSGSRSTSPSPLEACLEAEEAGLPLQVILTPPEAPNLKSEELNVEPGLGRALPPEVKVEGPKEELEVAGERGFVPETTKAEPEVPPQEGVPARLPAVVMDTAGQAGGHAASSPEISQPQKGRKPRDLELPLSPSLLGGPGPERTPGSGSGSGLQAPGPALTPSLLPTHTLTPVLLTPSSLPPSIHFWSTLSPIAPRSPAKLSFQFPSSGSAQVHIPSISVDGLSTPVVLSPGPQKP
Summary of the method: as §1

GABPA = target: T3, GABPA (Homo sapiens, UniProt Q06546 1-454); conditions: protein: recombinant; tags: N-terminal GST; dsDNA, one strand shown
T3 sequence: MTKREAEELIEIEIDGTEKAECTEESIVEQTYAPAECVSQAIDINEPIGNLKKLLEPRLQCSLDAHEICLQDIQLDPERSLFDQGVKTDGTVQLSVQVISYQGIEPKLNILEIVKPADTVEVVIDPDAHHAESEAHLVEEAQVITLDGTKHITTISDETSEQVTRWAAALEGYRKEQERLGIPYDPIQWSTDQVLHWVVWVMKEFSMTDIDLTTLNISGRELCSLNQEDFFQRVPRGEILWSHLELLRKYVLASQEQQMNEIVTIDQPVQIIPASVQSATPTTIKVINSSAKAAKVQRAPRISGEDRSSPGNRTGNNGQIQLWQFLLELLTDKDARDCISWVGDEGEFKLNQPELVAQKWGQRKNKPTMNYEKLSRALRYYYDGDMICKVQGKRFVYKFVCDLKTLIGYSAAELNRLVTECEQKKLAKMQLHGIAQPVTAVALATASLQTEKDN
Summary of the method: as §1

ELF1 = ELF1 (Homo sapiens, UniProt P32519 1-619); conditions: protein: recombinant; tags: N-terminal GST; dsDNA, one strand shown
Chain of ELF1 (P32519 whole entry): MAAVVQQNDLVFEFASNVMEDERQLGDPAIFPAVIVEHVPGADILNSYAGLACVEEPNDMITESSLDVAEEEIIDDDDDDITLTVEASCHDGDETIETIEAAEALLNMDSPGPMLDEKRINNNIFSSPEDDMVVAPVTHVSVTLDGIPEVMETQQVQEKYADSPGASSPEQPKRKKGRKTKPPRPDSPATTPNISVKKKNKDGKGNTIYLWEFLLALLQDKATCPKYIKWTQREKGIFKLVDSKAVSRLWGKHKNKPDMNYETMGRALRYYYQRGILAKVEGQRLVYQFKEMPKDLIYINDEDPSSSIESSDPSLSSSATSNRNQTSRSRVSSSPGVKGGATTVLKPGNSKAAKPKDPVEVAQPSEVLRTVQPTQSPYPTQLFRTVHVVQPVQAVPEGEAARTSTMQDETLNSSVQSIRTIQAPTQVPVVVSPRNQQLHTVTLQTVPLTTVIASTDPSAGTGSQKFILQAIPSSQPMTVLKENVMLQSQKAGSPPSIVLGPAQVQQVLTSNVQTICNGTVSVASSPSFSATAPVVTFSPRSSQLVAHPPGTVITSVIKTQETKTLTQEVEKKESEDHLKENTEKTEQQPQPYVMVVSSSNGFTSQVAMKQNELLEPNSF
Summary of the method: as §1

EHF = target: T4, EHF (Homo sapiens, UniProt Q9NZC4 1-300); conditions: protein: recombinant; tags: N-terminal GST; dsDNA, one strand shown
T4 sequence: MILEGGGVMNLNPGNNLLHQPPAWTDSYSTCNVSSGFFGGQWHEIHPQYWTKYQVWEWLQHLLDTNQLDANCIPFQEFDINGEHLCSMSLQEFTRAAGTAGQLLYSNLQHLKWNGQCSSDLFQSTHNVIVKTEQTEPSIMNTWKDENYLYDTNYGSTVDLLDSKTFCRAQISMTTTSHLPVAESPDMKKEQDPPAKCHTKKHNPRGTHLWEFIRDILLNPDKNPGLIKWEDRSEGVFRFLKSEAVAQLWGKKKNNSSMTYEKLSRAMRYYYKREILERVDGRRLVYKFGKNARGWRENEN
Summary of the method: as §1

SPI1 = SPI1 (Homo sapiens, UniProt P17947 1-270); conditions: protein: recombinant; tags: N-terminal GST; dsDNA, one strand shown
Summary of the method: as §1

SPIB = SPIB (Homo sapiens, UniProt Q01892 1-262); conditions: protein: recombinant; tags: N-terminal GST; dsDNA, one strand shown
Chain of SPIB (Q01892 whole entry): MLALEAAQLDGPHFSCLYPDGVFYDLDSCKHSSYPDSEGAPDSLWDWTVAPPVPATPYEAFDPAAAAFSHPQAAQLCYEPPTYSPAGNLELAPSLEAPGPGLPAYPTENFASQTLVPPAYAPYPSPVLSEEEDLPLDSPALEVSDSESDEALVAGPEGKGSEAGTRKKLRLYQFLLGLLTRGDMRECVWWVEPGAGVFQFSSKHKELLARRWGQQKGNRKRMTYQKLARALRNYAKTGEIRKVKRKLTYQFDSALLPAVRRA
Summary of the method: as §1

ELK3 = target: T5, ELK3 (Homo sapiens, UniProt P41970 1-407); conditions: protein: recombinant; tags: N-terminal GST; dsDNA, one strand shown
T5 sequence: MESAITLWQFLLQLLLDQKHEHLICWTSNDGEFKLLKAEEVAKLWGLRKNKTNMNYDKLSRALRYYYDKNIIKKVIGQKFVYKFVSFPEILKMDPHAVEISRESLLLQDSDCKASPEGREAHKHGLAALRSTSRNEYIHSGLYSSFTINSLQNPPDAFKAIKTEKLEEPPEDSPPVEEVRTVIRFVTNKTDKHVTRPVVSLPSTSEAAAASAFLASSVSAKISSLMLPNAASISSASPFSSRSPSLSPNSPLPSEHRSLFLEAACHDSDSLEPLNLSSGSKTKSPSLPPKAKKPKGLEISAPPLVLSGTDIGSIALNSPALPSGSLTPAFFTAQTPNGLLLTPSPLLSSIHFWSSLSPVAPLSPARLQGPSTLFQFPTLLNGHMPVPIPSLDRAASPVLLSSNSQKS
Summary of the method: as §1

FEV = target: T6, FEV (Homo sapiens, UniProt Q99581 1-238); conditions: protein: recombinant; tags: N-terminal GST; dsDNA, one strand shown
T6 sequence: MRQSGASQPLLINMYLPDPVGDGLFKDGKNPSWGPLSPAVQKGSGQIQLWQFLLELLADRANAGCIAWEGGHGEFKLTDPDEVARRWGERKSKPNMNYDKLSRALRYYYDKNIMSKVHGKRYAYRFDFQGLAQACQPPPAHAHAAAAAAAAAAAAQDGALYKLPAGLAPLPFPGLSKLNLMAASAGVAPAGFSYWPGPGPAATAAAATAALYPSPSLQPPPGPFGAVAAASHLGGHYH
Summary of the method: as §1

ETV5 = ETV5 (Homo sapiens, UniProt P41161 1-510); conditions: protein: recombinant; tags: N-terminal GST; dsDNA, one strand shown
Chain of ETV5 (P41161 whole entry): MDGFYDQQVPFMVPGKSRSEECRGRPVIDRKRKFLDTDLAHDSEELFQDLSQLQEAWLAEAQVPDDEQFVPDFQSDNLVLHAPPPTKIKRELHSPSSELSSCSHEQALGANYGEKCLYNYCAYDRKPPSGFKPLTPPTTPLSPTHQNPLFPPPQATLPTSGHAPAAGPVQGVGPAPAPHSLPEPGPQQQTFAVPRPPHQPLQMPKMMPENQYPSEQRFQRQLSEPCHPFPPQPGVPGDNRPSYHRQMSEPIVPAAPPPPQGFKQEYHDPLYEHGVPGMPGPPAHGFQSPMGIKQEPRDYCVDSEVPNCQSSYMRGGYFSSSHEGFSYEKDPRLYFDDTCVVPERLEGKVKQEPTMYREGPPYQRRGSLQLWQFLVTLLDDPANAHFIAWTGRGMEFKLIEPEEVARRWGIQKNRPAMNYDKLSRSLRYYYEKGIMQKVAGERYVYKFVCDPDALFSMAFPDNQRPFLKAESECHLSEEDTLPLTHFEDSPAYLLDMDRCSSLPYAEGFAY
Summary of the method: as §1

HSF1 = HSF1 (Homo sapiens, UniProt Q00613 1-529); conditions: protein: recombinant; tags: N-terminal GST; chain copies: 3; dsDNA, one strand shown
Chain of HSF1 (Q00613 whole entry): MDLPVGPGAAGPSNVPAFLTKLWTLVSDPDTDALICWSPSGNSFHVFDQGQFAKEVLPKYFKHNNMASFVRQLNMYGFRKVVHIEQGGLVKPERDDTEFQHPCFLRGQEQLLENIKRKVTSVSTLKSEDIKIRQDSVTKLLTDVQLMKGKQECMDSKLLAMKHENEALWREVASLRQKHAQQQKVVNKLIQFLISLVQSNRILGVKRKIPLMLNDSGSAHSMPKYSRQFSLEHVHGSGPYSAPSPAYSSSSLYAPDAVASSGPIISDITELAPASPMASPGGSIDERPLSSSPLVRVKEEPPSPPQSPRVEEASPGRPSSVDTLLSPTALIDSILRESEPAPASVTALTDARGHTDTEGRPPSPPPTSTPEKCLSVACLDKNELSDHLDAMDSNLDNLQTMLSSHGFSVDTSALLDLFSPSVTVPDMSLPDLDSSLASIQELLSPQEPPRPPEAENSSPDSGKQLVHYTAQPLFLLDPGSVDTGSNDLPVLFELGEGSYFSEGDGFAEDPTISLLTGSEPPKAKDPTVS
Summary of the method: as §1

SPIC = target: T7, SPIC (Homo sapiens, UniProt Q8N5J4 1-248); conditions: protein: recombinant; tags: N-terminal GST; dsDNA, one strand shown
T7 sequence: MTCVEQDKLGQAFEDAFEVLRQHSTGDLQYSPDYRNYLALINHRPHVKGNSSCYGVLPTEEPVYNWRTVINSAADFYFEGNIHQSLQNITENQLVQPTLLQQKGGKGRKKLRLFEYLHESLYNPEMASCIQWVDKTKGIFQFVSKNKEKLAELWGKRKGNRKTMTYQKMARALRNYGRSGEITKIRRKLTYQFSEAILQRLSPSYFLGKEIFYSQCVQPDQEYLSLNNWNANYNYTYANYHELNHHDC
Summary of the method: as §1

ELF4 = ELF4 (Homo sapiens, UniProt Q99607 1-663); conditions: protein: recombinant; tags: N-terminal GST; dsDNA, one strand shown
Chain of ELF4 (Q99607 whole entry): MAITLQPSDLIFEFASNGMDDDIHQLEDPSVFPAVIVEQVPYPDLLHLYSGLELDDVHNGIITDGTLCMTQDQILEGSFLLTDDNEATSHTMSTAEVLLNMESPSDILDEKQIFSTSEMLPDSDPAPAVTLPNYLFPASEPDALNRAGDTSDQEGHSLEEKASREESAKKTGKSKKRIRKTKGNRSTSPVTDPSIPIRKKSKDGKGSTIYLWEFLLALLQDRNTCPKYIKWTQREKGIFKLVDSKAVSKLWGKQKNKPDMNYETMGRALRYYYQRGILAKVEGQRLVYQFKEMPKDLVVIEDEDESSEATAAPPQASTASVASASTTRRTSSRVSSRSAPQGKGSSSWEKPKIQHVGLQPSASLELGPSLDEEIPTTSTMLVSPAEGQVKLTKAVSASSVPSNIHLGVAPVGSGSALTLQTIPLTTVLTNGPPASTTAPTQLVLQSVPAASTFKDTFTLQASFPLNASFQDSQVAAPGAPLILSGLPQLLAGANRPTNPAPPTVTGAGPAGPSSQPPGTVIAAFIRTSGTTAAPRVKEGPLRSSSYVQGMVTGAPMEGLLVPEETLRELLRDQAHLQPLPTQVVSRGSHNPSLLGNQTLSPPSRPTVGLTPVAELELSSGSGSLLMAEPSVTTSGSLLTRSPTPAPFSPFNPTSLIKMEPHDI
Summary of the method: as §1

ELK4 = target: T8, ELK4 (Homo sapiens, UniProt P28324-2 1-405); conditions: protein: recombinant; tags: N-terminal GST; dsDNA, one strand shown
T8 sequence: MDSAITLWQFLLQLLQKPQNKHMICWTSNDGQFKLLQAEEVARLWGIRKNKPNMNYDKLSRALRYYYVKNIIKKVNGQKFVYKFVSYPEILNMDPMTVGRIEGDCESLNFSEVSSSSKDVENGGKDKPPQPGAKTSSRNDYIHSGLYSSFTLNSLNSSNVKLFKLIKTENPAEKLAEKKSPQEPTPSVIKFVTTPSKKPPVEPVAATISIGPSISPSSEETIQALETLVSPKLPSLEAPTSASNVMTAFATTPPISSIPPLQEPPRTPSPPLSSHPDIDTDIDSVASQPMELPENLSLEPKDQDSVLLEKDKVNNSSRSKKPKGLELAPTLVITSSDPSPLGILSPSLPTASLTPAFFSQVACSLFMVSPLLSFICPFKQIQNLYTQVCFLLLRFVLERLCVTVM
Summary of the method: as §1

ETV2 = target: T9, ETV2 (Homo sapiens, UniProt O00321 1-342); conditions: protein: recombinant; tags: N-terminal GST; dsDNA, one strand shown
T9 sequence: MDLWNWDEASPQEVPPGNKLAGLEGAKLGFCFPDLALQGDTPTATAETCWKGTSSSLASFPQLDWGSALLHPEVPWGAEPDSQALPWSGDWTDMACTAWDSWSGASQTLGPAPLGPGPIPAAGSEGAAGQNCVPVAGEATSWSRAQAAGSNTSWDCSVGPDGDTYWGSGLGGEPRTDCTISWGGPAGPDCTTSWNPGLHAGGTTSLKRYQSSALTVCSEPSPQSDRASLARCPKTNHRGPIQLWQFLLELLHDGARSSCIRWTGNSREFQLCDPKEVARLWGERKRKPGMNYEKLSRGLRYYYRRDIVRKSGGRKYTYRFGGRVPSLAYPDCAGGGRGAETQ
Summary of the method: as §1

ELF3 = target: T10, ELF3 (Homo sapiens, UniProt P78545 1-371); conditions: protein: recombinant; tags: N-terminal GST; dsDNA, one strand shown
T10 sequence: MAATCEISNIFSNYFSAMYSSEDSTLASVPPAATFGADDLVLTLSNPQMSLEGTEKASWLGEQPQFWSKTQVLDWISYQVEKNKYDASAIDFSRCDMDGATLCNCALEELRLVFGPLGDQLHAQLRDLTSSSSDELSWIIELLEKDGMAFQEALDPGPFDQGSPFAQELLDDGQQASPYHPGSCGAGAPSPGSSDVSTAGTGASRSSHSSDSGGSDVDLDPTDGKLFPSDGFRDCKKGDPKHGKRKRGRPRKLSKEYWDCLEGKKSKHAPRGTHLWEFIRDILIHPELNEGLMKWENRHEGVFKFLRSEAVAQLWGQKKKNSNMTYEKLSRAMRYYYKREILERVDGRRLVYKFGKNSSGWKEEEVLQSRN
Summary of the method: as §1

CRX = CRX (Homo sapiens, UniProt O43186 1-299); conditions: protein: recombinant; tags: N-terminal GST; dsDNA, one strand shown
Chain of CRX (O43186 whole entry): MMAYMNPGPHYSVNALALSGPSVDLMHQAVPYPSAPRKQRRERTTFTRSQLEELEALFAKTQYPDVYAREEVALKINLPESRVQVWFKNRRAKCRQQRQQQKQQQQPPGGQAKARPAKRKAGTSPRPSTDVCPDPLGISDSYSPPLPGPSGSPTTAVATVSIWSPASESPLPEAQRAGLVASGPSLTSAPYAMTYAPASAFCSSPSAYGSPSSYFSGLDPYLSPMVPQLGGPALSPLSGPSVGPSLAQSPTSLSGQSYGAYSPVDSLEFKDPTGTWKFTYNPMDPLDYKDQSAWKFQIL
Summary of the method: as §1

ETV1 = ETV1 (Homo sapiens, UniProt P50549 1-477); conditions: protein: recombinant; tags: N-terminal GST; dsDNA, one strand shown
Chain of ETV1 (P50549 whole entry): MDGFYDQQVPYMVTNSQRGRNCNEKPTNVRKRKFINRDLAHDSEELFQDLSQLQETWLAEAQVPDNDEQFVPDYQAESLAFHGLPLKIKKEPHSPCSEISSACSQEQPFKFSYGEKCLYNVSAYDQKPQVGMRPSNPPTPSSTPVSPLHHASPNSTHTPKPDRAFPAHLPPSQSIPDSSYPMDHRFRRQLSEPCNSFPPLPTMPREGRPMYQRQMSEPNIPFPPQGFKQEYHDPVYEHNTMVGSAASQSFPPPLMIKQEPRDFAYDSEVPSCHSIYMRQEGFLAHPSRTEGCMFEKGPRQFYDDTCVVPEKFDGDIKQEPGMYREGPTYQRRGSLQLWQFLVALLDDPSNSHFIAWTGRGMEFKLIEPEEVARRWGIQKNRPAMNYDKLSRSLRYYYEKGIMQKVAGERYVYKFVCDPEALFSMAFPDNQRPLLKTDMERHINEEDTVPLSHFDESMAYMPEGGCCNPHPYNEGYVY
Summary of the method: as §1

Sequence: ACCGAA
- binding signal (FLI1): 1.09 fold enrichment (6-mer frequency, TF over GST control)
- binding signal (ELK1): 1.04 fold enrichment (6-mer frequency, TF over GST control)
- binding signal (GABPA): 1.05 fold enrichment (6-mer frequency, TF over GST control)
- binding signal (ELF1): 1.11 fold enrichment (6-mer frequency, TF over GST control)
- binding signal (EHF): 1 fold enrichment (6-mer frequency, TF over GST control)
- binding signal (SPI1): 1.06 fold enrichment (6-mer frequency, TF over GST control)
- binding signal (SPIB): 1.01 fold enrichment (6-mer frequency, TF over GST control)
- binding signal (ELK3): 1.01 fold enrichment (6-mer frequency, TF over GST control)
- binding signal (FEV): 1.05 fold enrichment (6-mer frequency, TF over GST control)
- binding signal (ETV5): 1.06 fold enrichment (6-mer frequency, TF over GST control)
- binding signal (HSF1): 1.25 fold enrichment (6-mer frequency, TF over GST control)
- binding signal (SPIC): 1.12 fold enrichment (6-mer frequency, TF over GST control)
- binding signal (ELF4): 1.03 fold enrichment (6-mer frequency, TF over GST control)
- binding signal (ELK4): 1.06 fold enrichment (6-mer frequency, TF over GST control)
- binding signal (ETV2): 1.19 fold enrichment (6-mer frequency, TF over GST control)
- binding signal (ELF3): 1.11 fold enrichment (6-mer frequency, TF over GST control)
- binding signal (CRX): 1.08 fold enrichment (6-mer frequency, TF over GST control)
- binding signal (ETV1): 1.05 fold enrichment (6-mer frequency, TF over GST control)
